Bioassay records from PubChem BioAssay.
MARV entry inh – Marburg virus entry inhibition; Marburg virus pseudotyped entry inhibition, cell reporter; Potency, µM (doses to about 37.8 µM), most hits filed as inhibitors; hit rate 1.8% among 300,000; AID 540276; calls by dose curve; tested in HEK293 cells
FMDV antiviral – foot and mouth disease virus antiviral activity. hit rate 1.2% among 410,000. FMDV antiviral cell-based qHTS. Potency, µM (highest dose often 57.9 µM), hits mostly inhibitors; calls by dose curve; tested in HEK293T cells; also: read-out not given here; nearly all actives have a fitted effect of over 45% in size
Vaccinia mCherry – vaccinia inhibition (mCherry reporter) | Vaccinia virus mCherry reporter infection, fluorescence | Potency, µM (highest dose often 36.5 µM), actives largely listed as inhibitors | hit rate 0.63% among 310,000 | AID 720579; calls by dose curve; tested in A549 cells; also: nearly all actives have a fitted effect of over 35% in size
Lassa entry inh – blocks Lassa virus binding to or entry into cells | Lassa virus pseudotype entry inhibition, cell reporter | Potency, µM (highest dose often 37.9 µM), most hits filed as inhibitors | hit rate 1.2% among 300,000 | AID 540256; calls by dose curve; tested in HEK293 cells; also: nearly all actives have a fitted effect of over 50% in size
Vaccinia Venus – vaccinia inhibition (Venus reporter); Vaccinia virus Venus reporter expression, fluorescence; Potency, µM (highest dose often 36.5 µM), hits mostly inhibitors; hit rate 0.46% among 330,000; calls by dose curve; tested in A549 cells; also: nearly all actives have a fitted effect of over 30% in size
HCMV inh – human cytomegalovirus inhibition; HFF cells, HCMV-luciferase reporter, 72 h; stronger effect = lower value; hit rate 4.5% among 410,000; activity change, negative = inhibition, % at 57.5 µM; in the data active = activity change below about -60%; inconclusive = no clear call, values can overlap the other calls; inactive = above about -39%
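Compounds were evaluated in HFFs infected with an HCMV luciferase reporter virus (MOI 1 PFU/cell). Luciferase in lysates collected 72 h post infection served as the replication measure.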
Hits are given with their value; . = inactive; ? = inconclusive; / = no result shown. Hits are enriched below; roughly 6.5% of the tested compounds scored in any of these assays.

SMILES	MARV entry inh	FMDV antiviral	Vaccinia mCherry	Lassa entry inh	Vaccinia Venus	HCMV inh
CCC(=NCc1ccc(F)cc1)c1c(O)n(C)c(=O)n(C)c1=O	?	40µM	/	.	/	?
Cc1ccc(C(=O)NC(=C(Cl)Cl)S(=O)(=O)c2ccc(Cl)cc2)cc1	/	?	/	/	/	.
COc1cc(OC)cc(C(=O)Nc2nc(-c3ccccc3)c(-c3ccccc3)o2)c1	21µM	.	/	?	/	?
CCc1cc(C(=O)Nc2c(C)nn(Cc3ccc(C)cc3)c2C)no1	.	?	.	.	.	.
CCn1c(Oc2ccccc2C)nc2c1c(=O)n(C)c(=O)n2C	/	.	/	/	/	-74
COCCNC(=O)CSc1nnc(-c2ccc(OC)c(OC)c2)c(-c2ccc(OC)c(OC)c2)n1	/	.	.	.	.	.
Cc1ccccc1OCC(=O)Nc1nnc(COc2ccccc2)s1	.	.	.	.	.	-79
COc1cccc(Nc2nc(-c3sc(NC(=O)CC(C)C)nc3C)cs2)c1	/	.	?	/	?	.
Cc1nnc(SCC(=O)c2cc(C)n(-c3c(C)n(C)n(-c4ccccc4)c3=O)c2C)s1	.	.	.	.	.	.
S=C(NCCSCc1c(Cl)cccc1Cl)Nc1ccccc1	?	.	/	.	/	?
Cc1ccc(NC(=O)CCN2CCN(C/C=C/c3ccccc3)CC2)cc1C	?	.	.	.	.	.
COc1cccc(N2CCN(C(=O)c3ccc(CSc4nc5ccncc5[nH]4)cc3)CC2)c1	.	.	.	?	.	-87
CCOc1ccc(CNC(=O)c2cccc(NC(=O)N3CCSc4ncccc43)c2)cc1OC	/	14.1µM	.	?	.	?
CC1CCCCC1NC(=O)CC1Oc2ccccc2NC1=O (configuration not stated)	/	.	.	/	.	-66.3
COc1ccc(-c2csc3ncnc(N4CCN(S(=O)(=O)c5ccc(Cl)s5)CC4)c23)cc1	?	.	?	?	.	-66.1
COc1ccc(NC(=O)CN2C(=O)C(c3ccccc3)=NC23CCC(C)CC3)cc1Cl (configuration not stated)	20µM	.	.	.	.	.
CCCNC1=C(C)C(=O)C2=C(C1=O)C(COC(N)=O)[C@]1(OC)C3NC3CN21 (some centres not stated)	6.31µM	.	?	?	?	-69.2
COc1ccc(C(=O)Nc2ccc3c(c2)OCCO3)cc1	6.51µM	/	.	5.17µM	.	.
O=C(CCCSc1nnc(SCCCC(=O)c2ccc(F)cc2)s1)c1ccc(F)cc1	?	/	?	?	11µM	.
Nc1ccc(CC(N)c2csc(Nc3ncccn3)n2)cc1 (configuration not stated)	/	.	?	/	?	.
CCc1cnc2ccccc2c1/C=C/c1ccc(N(C)C)cc1	/	/	.	/	.	/
N=c1nc(N)nc2n1NC(c1ccc(F)cc1)=CS2	?	.	?	?	?	-88
CC(C)n1c(-c2ccc(C(C)(C)C)cc2)n[nH]c1=S	.	?	/	.	/	-72.1
CC#CC(=O)N[C@H]1CC[C@@]23CCCN2C(=O)CCC[C@H]3[C@H]1Cc1ccccc1	/	/	/	/	/	.
Cc1ccccc1NC(=O)CN1C(=O)N/C(=C/c2cccn2-c2cccc(C(=O)O)c2)C1=O	.	/	/	/	/	/
SMILES	MARV entry inh	FMDV antiviral	Vaccinia mCherry	Lassa entry inh	Vaccinia Venus	HCMV inh
COc1ccc(-n2c(C)cc(C(=O)CCl)c2C)cc1	/	28.2µM	/	/	/	-90.3
CCN1CCN(c2cc(C)c3cc(NC(=S)N4CCN(c5ccccc5)CC4)ccc3n2)CC1	?	.	.	.	.	-61
O=C(C1CCCN(S(=O)(=O)c2ccc(Br)s2)C1)N1CCCCCC1 (configuration not stated)	.	?	/	.	.	.
C=C(C)CNC(=S)N/N=C/c1ccc(N2CCOCC2)cc1	?	.	.	?	.	-78
COc1ccc(NC(=O)COc2ccccc2C(N)=O)cc1S(=O)(=O)N1CCCCC1	/	.	.	/	.	.
O=C(Cn1nc(C(F)(F)F)c2c1CCCC2)Nc1ccc(F)c(Cl)c1	?	?	.	.	.	.
C=C(C(=O)c1ccccc1)C(CC(=O)c1ccccc1)c1ccccc1 (configuration not stated)	?	17.8µM	12.6µM	10µM	?	-101.4
CC(C)Oc1ccc(CNC(=O)c2ccc(CS(=O)Cc3ccccc3Cl)o2)cc1 (configuration not stated)	/	?	.	.	.	.
CCCS(=O)(=O)NCc1c(C)ncc2c1CCN(C(=O)c1c(F)ccc(F)c1F)C2	/	.	.	/	.	/
CCOc1ccc(C(C(=O)NCC2CCCO2)N(C(=O)c2snc(C(N)=O)c2N)c2cccc(F)c2)cc1 (configuration not stated)	?	.	.	?	.	.
CCO[C@H]1OC(C(=O)NCc2ccccc2)=C[C@@H](c2ccc3c(c2)OCO3)[C@@H]1CCCO	/	.	.	/	.	-68
